Results published in PubChem BioAssay AID1159580 (chemical genetic matrix, 2015).
Screen size: about 5,500 compounds; about 2,000 (36%) were called active. Inconclusive results (about 18%) are left out. Rule as the data show it: active = normalized growth mostly below about 0.91 (no sharp cut-off); inconclusive = no clear call, values can overlap the other calls; inactive = mostly above about 0.92. This is one part of the list.

Experiment: chemical genetic growth profiling, strain panel (AID 1159580);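 also: tested at 20 µM; growth read once vehicle control cultures reached saturation at 30 °C; 1 = growth at the plate median or of vehicle wells; lower values mean less growth of the strain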
Settings: growth OD

Measured: normalized growth

CC(=O)OCC(=O)[C@@]1(O)CCC2C3CC[C@@H]4C[C@H](OC(C)=O)CC[C@]4(C)C3C(=O)C[C@@]21C (some centres not stated)
inactive: S. cerevisiae deletion strains, locus YBR021W, strain FUR4, stronger effect = lower value 0.972 | S. cerevisiae deletion strains, locus YBR229C, strain ROT2, stronger effect = lower value 0.997 | S. cerevisiae deletion strains, locus YCL029C, strain bik1, stronger effect = lower value 1.03 | S. cerevisiae deletion strains, locus YDL035C, strain GPR1, stronger effect = lower value 0.989 | S. cerevisiae deletion strains, locus YDL074C, strain BRE1, stronger effect = lower value 0.993 | S. cerevisiae deletion strains, locus YDL101C, strain DUN1, stronger effect = lower value 1.01 | S. cerevisiae deletion strains, locus YDL185W, strain tfp1, stronger effect = lower value 1.02 | S. cerevisiae deletion strains, locus YDL192W, strain arf1, stronger effect = lower value 1.01 | S. cerevisiae deletion strains, locus YDR101C, strain arx1, stronger effect = lower value 1.01 | S. cerevisiae deletion strains, locus YDR150W, strain NUM1, stronger effect = lower value 0.994 | S. cerevisiae deletion strains, locus YDR162C, strain NBP2, stronger effect = lower value 0.987 | S. cerevisiae deletion strains, locus YDR318W, strain mcm21, stronger effect = lower value 1 | S. cerevisiae deletion strains, locus YDR388W, stronger effect = lower value 1.01 | S. cerevisiae deletion strains, locus YDR502C, strain sam2, stronger effect = lower value 1 | S. cerevisiae deletion strains, locus YEL061C, strain CIN8, stronger effect = lower value 0.971 | S. cerevisiae deletion strains, locus YER110C, stronger effect = lower value 1.01 | S. cerevisiae deletion strains, locus YER155C, strain BEM2, stronger effect = lower value 0.994 | S. cerevisiae deletion strains, locus YER167W, strain BCK2, stronger effect = lower value 0.961 | S. cerevisiae deletion strains, locus YGL078C, strain dbp3, stronger effect = lower value 1 | S. cerevisiae deletion strains, locus YGL086W, strain mad1, stronger effect = lower value 1.01 | S. cerevisiae deletion strains, locus YGL248W, strain PDE1, stronger effect = lower value 1.01 | S. cerevisiae deletion strains, locus YGR135W, strain pre9, stronger effect = lower value 1 | S. cerevisiae deletion strains, locus YGR252W, strain gcn5, stronger effect = lower value 0.991 | S. cerevisiae deletion strains, locus YHR030C, strain SLT2, stronger effect = lower value 1 | S. cerevisiae deletion strains, locus YHR079C, strain IRE1 (second series), stronger effect = lower value 1.01 | S. cerevisiae deletion strains, locus YHR094C, strain hxt1, stronger effect = lower value 1.01 | S. cerevisiae deletion strains, locus YHR129C, strain ARP1, stronger effect = lower value 0.996 | S. cerevisiae deletion strains, locus YHR200W, strain rpn10, stronger effect = lower value 1.02 | S. cerevisiae deletion strains, locus YIL066C, strain RNR3, stronger effect = lower value 1 | S. cerevisiae deletion strains, locus YIL073C, strain SPO22, stronger effect = lower value 1.05 | S. cerevisiae deletion strains, locus YIL125W, strain kgd1, stronger effect = lower value 1 | S. cerevisiae deletion strains, locus YIR030C, strain dcg1, stronger effect = lower value 0.999 | S. cerevisiae deletion strains, locus YJL095W, strain BCK1, stronger effect = lower value 1 | S. cerevisiae deletion strains, locus YJL134W, strain LCB3, stronger effect = lower value 1 | S. cerevisiae deletion strains, locus YJL168C, strain set2, stronger effect = lower value 1.01 | S. cerevisiae deletion strains, locus YJL187C, strain SWE1 (second series), stronger effect = lower value 0.999 | S. cerevisiae deletion strains, locus YJR043C, strain POL32, stronger effect = lower value 0.995 | S. cerevisiae deletion strains, locus YKL009W, strain mrt4, stronger effect = lower value 0.988 | S. cerevisiae deletion strains, locus YKL068W, stronger effect = lower value 1.01 | S. cerevisiae deletion strains, locus YKL085W, strain MDH1 (second series), stronger effect = lower value 1.01 | S. cerevisiae deletion strains, locus YKL085W, strain MDH1, stronger effect = lower value 1.01 | S. cerevisiae deletion strains, locus YKL190W, strain CNB1, stronger effect = lower value 0.997 | S. cerevisiae deletion strains, locus YKR001C, strain vps1, stronger effect = lower value 1.01 | S. cerevisiae deletion strains, locus YLR039C, strain RIC1, stronger effect = lower value 1.02 | S. cerevisiae deletion strains, locus YLR058C, strain SHM2, stronger effect = lower value 0.993 | S. cerevisiae deletion strains, locus YLR102C, strain apc9, stronger effect = lower value 1.01 | S. cerevisiae deletion strains, locus YLR262C, strain YPT6, stronger effect = lower value 1.03 | S. cerevisiae deletion strains, locus YLR268W, strain sec22, stronger effect = lower value 1.03 | S. cerevisiae deletion strains, locus YLR330W, strain CHS5, stronger effect = lower value 1 | S. cerevisiae deletion strains, locus YLR342W, strain FKS1 (second series), stronger effect = lower value 1.01 | S. cerevisiae deletion strains, locus YLR371W, strain rom2, stronger effect = lower value 1 | S. cerevisiae deletion strains, locus YLR418C, strain cdc73, stronger effect = lower value 1.01 | S. cerevisiae deletion strains, locus YML016C, strain PPZ1, stronger effect = lower value 1.01 | S. cerevisiae deletion strains, locus YML032C, strain rad52, stronger effect = lower value 1 | S. cerevisiae deletion strains, locus YML124C, strain tub3, stronger effect = lower value 1.01 | S. cerevisiae deletion strains, locus YMR078C, strain ctf18, stronger effect = lower value 1.02 | S. cerevisiae deletion strains, locus YMR223W, strain ubp8, stronger effect = lower value 1.02 | S. cerevisiae deletion strains, locus YMR263W, strain SAP30, stronger effect = lower value 0.995 | S. cerevisiae deletion strains, locus YMR307W, strain GAS1, stronger effect = lower value 0.99 | S. cerevisiae deletion strains, locus YNL067W, strain RPL9B, stronger effect = lower value 1 | S. cerevisiae deletion strains, locus YNL153C, strain GIM3, stronger effect = lower value 1 | S. cerevisiae deletion strains, locus YNL233W, strain BNI4, stronger effect = lower value 0.995 | S. cerevisiae deletion strains, locus YNL250W, strain rad50, stronger effect = lower value 1.02 | S. cerevisiae deletion strains, locus YNL271C, strain bni1, stronger effect = lower value 1.01 | S. cerevisiae deletion strains, locus YNL298W, strain CLA4, stronger effect = lower value 1.01 | S. cerevisiae deletion strains, locus YNL307C, strain MCK1, stronger effect = lower value 1.02 | S. cerevisiae deletion strains, locus YNL322C, strain KRE1, stronger effect = lower value 0.998 | S. cerevisiae deletion strains, locus YNR052C, strain pop2, stronger effect = lower value 1.01 | S. cerevisiae deletion strains, locus YOL012C, strain htz1 1 | S. cerevisiae deletion strains, locus YOL147C, strain pex11, stronger effect = lower value 1.01 | S. cerevisiae deletion strains, locus YOR061W, strain CKA2, stronger effect = lower value 1.01 | S. cerevisiae deletion strains, locus YOR069W, strain VPS5, stronger effect = lower value 0.996 | S. cerevisiae deletion strains, locus YOR136W, strain idh2, stronger effect = lower value 1.02 | S. cerevisiae deletion strains, locus YOR144C, strain elg1, stronger effect = lower value 1.02 | S. cerevisiae deletion strains, locus YOR184W, strain ser1, stronger effect = lower value 1.01 | S. cerevisiae deletion strains, locus YOR316C, strain cot1, stronger effect = lower value 1.01 | S. cerevisiae deletion strains, locus YPR119W, strain clb2, stronger effect = lower value 1 | S. cerevisiae deletion strains, locus YPR141C, strain kar3, stronger effect = lower value 1.02 | S. cerevisiae deletion strains, locus YPR163C, strain tif3, stronger effect = lower value 1.02 | S. cerevisiae deletion strains, locus YPR167C, strain met16, stronger effect = lower value 1.02 | S. cerevisiae deletion strains, strain wtn01, stronger effect = lower value 1.02 | S. cerevisiae strains, strain wild type, stronger effect = lower value 0.986
